Screening data: PubChem BioAssay, several laboratories
Rows were chosen to be rich in hits. Some 2.6% of all compounds tested hit in one or more screens of this group.
Shn3 inh set2 = reduction of Shn3 3'UTR firefly luciferase signal, primary screen, Schnurri-3 inhibitor project, cell-based, Clone20 osteoblasts, set 2; Clone20 osteoblast Shn3 3'UTR firefly luciferase, 24 h; inhibition, % at 12.5 µM; hit rate 0.52% among 360,000; AID 588674, 2011;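 active = mean inhibition of at least 75% with every replicate also reaching 75%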;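 also: 0% = median of neutral control wells and 100% = pilot-screen positive control compound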
CF NFkB inh = inhibitors of PAF-induced NF-kB signaling, primary screen, cell-based, GFP fluorescence, uHTS. inhibition, % at 5 µM. KKLEB NF-kB-GFP reporter, GFP fluorescence overnight. hit rate 0.86% among 360,000;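 active = at least 50% inhibition at 5 µM, scaled per plate between neutral and stimulator controls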;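 also: PAF is a Pseudomonas aeruginosa culture filtrate used as stimulus; plate controls were PAF-stimulated DMSO wells for no effect and unstimulated DMSO wells for full effect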
HIF-2a block = HIF-2a reporter inhibitors, primary screen, luminescence, 786-0 RCC cells | 786-0 RCC cells HIF-2a reporter, luciferase luminescence, overnight | hit rate 0.72% among 360,000 | inhibition, % at 18.8 µM | AID 624352, 2012;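 active = inhibition of the luminescence signal of 40% or more relative to plate controls, in a single-dose primary screen at 18.75 µM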
KKLEB tox = cytotoxicity in KKLEB CF airway cells, primary screen, cytotoxicity control for CF NF-kB inhibitor project, cell-based, uHTS, fluorescence assay plates; KKLEB CF airway cells viability, ATPlite luminescence, overnight; active compounds read low; cells stimulated with P. aeruginosa culture filtrate; activity change (cytotoxicity), % at 5 µM; hit rate 0.36% among 360,000;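 active = corrected activity change at or below -50% at 5 µM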
Peg3 promoter = Peg3 promoter-driven luciferase inhibitors, primary screen, cell-based, HeLa, luciferase luminescence | HeLa PEG-Prom luciferase reporter, overnight | inhibition, % at 20 µM | hit rate 1.7% among 360,000;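 active = inhibition of at least 50% at 20 µM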
Mdm2-MdmX confirm = retested Mdm2-MdmX interaction blockers, confirmation, cell-based, luminescence, single concentration, set 2; shares compounds with HIF-2a block; SaOS-2 split-luciferase Mdm2/MdmX complementation; inhibition, % at 8 µM; hit rate 99% among 740; AID 504601, 2011;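 active = mean inhibition of the luminescence signal across two replicates at or above 26 percent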
Target sequence (O15151 whole entry, looked up): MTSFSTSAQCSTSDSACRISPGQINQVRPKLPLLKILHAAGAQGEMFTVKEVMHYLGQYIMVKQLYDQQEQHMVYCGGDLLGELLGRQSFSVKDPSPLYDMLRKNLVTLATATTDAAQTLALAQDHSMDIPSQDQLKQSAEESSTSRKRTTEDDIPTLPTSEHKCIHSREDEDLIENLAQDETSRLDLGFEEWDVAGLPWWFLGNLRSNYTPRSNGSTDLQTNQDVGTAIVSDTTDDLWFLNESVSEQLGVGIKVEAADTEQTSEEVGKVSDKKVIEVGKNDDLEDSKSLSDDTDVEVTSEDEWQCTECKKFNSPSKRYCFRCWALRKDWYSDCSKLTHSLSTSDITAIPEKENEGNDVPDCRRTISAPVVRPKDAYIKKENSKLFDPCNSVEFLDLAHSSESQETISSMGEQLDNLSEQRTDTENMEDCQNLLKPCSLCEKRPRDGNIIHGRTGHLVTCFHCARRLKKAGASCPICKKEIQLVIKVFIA
Target sequence (Q00987 whole entry, looked up): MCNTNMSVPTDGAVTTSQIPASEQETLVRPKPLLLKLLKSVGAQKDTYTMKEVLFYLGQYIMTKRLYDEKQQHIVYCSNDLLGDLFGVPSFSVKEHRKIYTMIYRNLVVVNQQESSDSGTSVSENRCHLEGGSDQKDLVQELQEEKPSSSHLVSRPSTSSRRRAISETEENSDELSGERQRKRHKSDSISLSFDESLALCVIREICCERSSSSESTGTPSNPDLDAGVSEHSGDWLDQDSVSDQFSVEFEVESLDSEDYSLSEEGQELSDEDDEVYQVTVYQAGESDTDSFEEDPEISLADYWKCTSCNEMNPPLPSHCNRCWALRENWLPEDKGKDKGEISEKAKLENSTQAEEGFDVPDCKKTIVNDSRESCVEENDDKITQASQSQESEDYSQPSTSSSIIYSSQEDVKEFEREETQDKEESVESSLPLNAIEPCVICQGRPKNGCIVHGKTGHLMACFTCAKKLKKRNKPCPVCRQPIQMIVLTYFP
HIF-2a inh conf = HIF-2a reporter inhibitor retest, confirmation, luminescence, 786-0 RCC cells; shares compounds with HIF-2a block; HIF-2a luciferase reporter luminescence, overnight; inhibition, % at 18.8 µM; hit rate 56% among 1,800; AID 651580, 2012;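 active = mean inhibition across four replicates of at least 40 percent at the single tested concentration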
HIF-1a cs = HIF-1a luciferase reporter signal reduction – MiaPaCa-2 cells, single concentration, counter-screen for HIF-2a inhibitor project, confirmation; shares compounds with HIF-2a block; MiaPaCa-2 HIF-1a luciferase reporter, desferoxamine, overnight; inhibition, % at 18.8 µM; hit rate 72% among 1,800;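 active = mean inhibition of the reporter signal across four replicates at the single tested dose of 50% or more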
An asterisk follows results filed as active; / = no result given.

SMILES	Shn3 inh set2	CF NFkB inh	HIF-2a block	KKLEB tox	Peg3 promoter	HIF-2a inh conf	HIF-1a cs	others
COc1ccc(CCNC(=O)C(=O)c2cn(CC(=O)N3CCCC3)c3ccccc23)cc1OC	1	-26	3	7	-10	/	/
Cc1cccc(NC(=S)NNc2ncc(C(F)(F)F)cc2Cl)c1	-7	-1	50*	-5	21	57*	17
CC(C)NC1(C(N)=O)CCN(Cc2ccccc2)CC1	-1	10	7	-16	14	/	/
Oc1ccc(Br)cc1-c1nc2cnccn2c1NC1CCCCC1	-9	35	25	-24	18	/	/
COc1cccc(NC(=O)c2cc3c(=O)n4ccccc4nc3n(CC(C)C)c2=N)c1	5	-13	-10	10	-8	/	/	Mdm2-MdmX confirm=36*
CCn1nc([N+](=O)[O-])c(C(C#N)c2nc3cc(C(F)(F)F)ccc3s2)c(Cl)c1=O (stereo unspecified)	9	61*	-16	-35	14	/	/	Mdm2-MdmX confirm=97*
C#CCSc1nc(=O)c2cccnc2n1-c1ccc(C)cc1	-3	8	20	-8	5	/	/
Cc1cc(C(C)(C)CC(C)(C)C)ccc1OCCOCC[N+](C)(C)Cc1ccccc1	88*	63*	-11	-22	102*	/	/	Mdm2-MdmX confirm=103*
CCCCCCOC(=O)c1ccc(N)cc1	-98	-1	-298	8	-317	/	/
O=C(OCn1ncc(Cl)c(Cl)c1=O)c1ccccc1Cl	99*	99*	95*	-90*	102*	98*	106*
COc1ccc(N=C2S/C(=C\c3ccc(Cl)c([N+](=O)[O-])c3)C(=O)N2CCN(C)C)cc1	47	50	79*	-14	105*	4	101*
O=C(Cc1ccc(Cl)cc1)Nc1ccccc1C(=O)N1CCCC1	-6	-19	11	15	20	/	/
CC(C)(C)c1ccc(-c2noc(CCC(=O)Nc3cccnc3)n2)cc1	36	-11	92*	-6	-202	96*	-4
Oc1ccc(C[C@@H](CN2CCC[C@@H]2CN2C(=S)NC[C@@H]2Cc2ccccc2)N2C[C@H](Cc3ccccc3)N(CCc3ccccc3)C2=S)cc1	4	4	-8	-17	-17	/	/
CC(=O)Nc1cc(-c2ccc(F)cc2)[nH]n1	-11	-5	-78	7	-56	/	/
Nc1ccn([C@@H]2O[C@H](CO)[C@@H](O)[C@@H]2O)c(=O)n1	76	-24	-7	5	23	/	/
Cc1ccc(S(=O)(=O)NCCc2nc3ccccc3[nH]2)cc1	20	-1	7	9	-8	/	/
COc1ccccc1Cc1c(-c2cccc(Cl)c2)nc2ccc(Br)cn12	-20	13	-241	-20	-150	/	/
N#CC(C#N)=C1C=CC=CN1/C(=C\c1ccccc1)C(=O)c1cccs1	-53	13	-38	-26	12	/	/
COc1cc(-c2cc(C(=O)NCc3ccco3)c3ccccc3n2)cc(OC)c1OC	13	-21	5	-5	29	/	/
c1cc2cc(CNc3nc(NCC4CC4)nc4ccsc34)ccc2o1	71	18	13	-15	15	/	/
O=C(/C(=C\c1ccccc1)c1nc2ccccc2[nH]1)c1ccc(Cl)cc1	-65	42	64*	-14	87*	-155	100*
O=C(c1ccco1)N1CCCN(C(=O)c2ccco2)CC1	-14	9	11	0	8	/	/
O=C(CN(c1cccc(C(F)(F)F)c1)S(=O)(=O)c1ccc(Cl)c([N+](=O)[O-])c1)NCc1ccccc1Cl	30	-10	70*	-2	101*	22	104*
COc1ccccc1-c1cc(SC)c(C#N)c(=O)o1	-24	27	42*	-45	82*	33	-9
SMILES	Shn3 inh set2	CF NFkB inh	HIF-2a block	KKLEB tox	Peg3 promoter	HIF-2a inh conf	HIF-1a cs	others
COc1cccc(NC(=O)C2CCN(S(=O)(=O)c3ccc4c(c3)CC(C)N4C(C)=O)CC2)c1 (stereo unspecified)	56	10	20	-4	15	/	/
Cn1c(=O)c2c(nc(CN3CCc4ccccc4C3)n2Cc2cccc(Cl)c2)n(C)c1=O	26	40	43*	-2	41	15	76*
COc1cc(OC)c(OC)cc1/C=C/C(=O)c1ccc(NS(=O)(=O)c2ccc(C)cc2)cc1	15	2	59*	14	26	34	50*
COCCn1c(C)cc(C2=NNC(=Nc3ccc(Cl)cc3Cl)SC2)c1C	5	3	7	1	-3	/	/
CCc1ccc(-c2nc(SCC(=O)N3CCOCC3)n[nH]2)cc1	-12	20	-62	7	-45	/	/
CCn1c2ccccc2c2cc(N=C3SC(CC(=O)Nc4ccccc4OC)C(=O)N3C)ccc21 (stereo unspecified)	0	6	13	-4	11	/	/
O=C(c1ccc(Br)cc1)C(CN1CCOCC1)c1ccccc1 (stereo unspecified)	96*	62*	70*	-64*	50	-10	-31
Cc1ccc(-c2nnn3c2nc(Cl)c2ccccc23)cc1	-10	12	-94	0	-10	/	/
CCOC(=O)c1c(CSC(=N)N)n(-c2ccc(Br)cc2)c2cc(Br)c(OC(C)=O)cc12	-59	-10	4	16	-1	/	/
COc1ccc(C2NC(=O)NC(C)=C2C(=O)OC2CCCC(C)C2)cc1 (stereo unspecified)	26	3	41*	-11	52*	10	44
O=[N+]([O-])c1cc(S(=O)(=O)N2CCCCCC2)ccc1Cl	0	-12	40*	-3	69*	29	68*
COc1ccc(CCNC(=O)c2cc3c(=O)n4cccc(C)c4nc3n(Cc3ccco3)c2=N)cc1OC	28	14	60*	-8	-3	-4	41	Mdm2-MdmX confirm=17
COc1cc(OC)cc(-c2cc3nc(C)c(CCC(=O)Nc4nc(C)cs4)c(C)n3n2)c1	52	28	43*	-12	25	55*	45
CC(=O)OCCCNc1cc(Sc2nc3ccccc3s2)c2nonc2c1[N+](=O)[O-]	101*	2	32	2	105*	/	/	Mdm2-MdmX confirm=103*
CC1CC(C)CN(CCCNC(=O)c2cc3c(s2)-c2ccccc2OC3)C1 (stereo unspecified)	4	17	-12	-11	44	/	/
